Out of some 48,000 compounds screened, about 13,000 (27%) showed an effect of 50% or more. The list shows a part of the results.
What follows are compounds tested on Wolbachia pipientis (assay: Anti-Wolbachia Cell-Based Screen). Conditions: 5 µM.
Assay type: functional
Design: scale not given: in the data most compounds retested in dose-response had high values
`CCOCC(=O)Nc1cc(C)cnc1OC` was tested, and the “Percent Effect” value was -15.44%.
For `CC(=O)NC(C)(C)c1noc(C2(C#N)CCCCC2)n1`, the “Percent Effect” value was -6.661%.
With `COC(=O)N1CCc2ccccc2C1C(=O)NCc1cccs1` (centres undefined) the “Percent Effect” value was 1.281%.
With `O=C(O)C(F)(F)F.O=C1[C@H]2CN(S(=O)(=O)C3CC3)C[C@H]2CN1Cc1cccnc1` the “Percent Effect” value was 124.6%.
For `Cc1nccc(-c2ccccc2)c1C(=O)N1CCC2(CCCO2)CC1`, the “Percent Effect” value was -10.01%.
In the case of `CC1N(C)C(=O)COC12CCN(C(=O)CCc1ccccc1)CC2` (centres undefined), the “Percent Effect” value is reported as 0.4061%.
In the case of `COc1cc(NC(=O)NC2CC2)ccc1N1CCOC1=O`, the “Percent Effect” value is reported as -6.648%.
For `COCC1CN(C(=O)c2cccn2C)Cc2ncnn2C1` (centres undefined), the “Percent Effect” value was -3.009%.
With `CCc1noc(CNc2ccc(C(=O)N3CCCC(C)C3)cc2C)n1` (centres undefined) the “Percent Effect” value was -0.296%.
For `O=C(c1ccco1)N1CCCC(c2cc(C(F)F)n3ncnc3n2)C1` (centres undefined), the “Percent Effect” value was -11.1%.
With `c1cc2c(cc1CN(Cc1nc(C3CC3)no1)C1CCCC1)OCO2` the “Percent Effect” value was 88.61%.
With `Cn1ccnc1C(O)c1ccccc1N1CCN(Cc2ccsc2)CC1` (centres undefined) the “Percent Effect” value was 129.7%.
For `O=C(c1nc(Cc2c[nH]c3ccccc23)no1)N1CCCC1`, the “Percent Effect” value was 91.24%.
For `COc1ccc2c(c1)OCC(Cc1cncc(N)c1)C2` (centres undefined), the “Percent Effect” value was -0.2819%.
For `Cc1nc(CN2CCC2(CCCc2ccccn2)C(=O)N(C)C)co1` (centres undefined), the “Percent Effect” value was 74.52%.
With `COc1ccc(CNC(C)c2cn[nH]c2C)cc1` (centres undefined) the “Percent Effect” value was 2.524%.
In the case of `Clc1cc(NCc2ncc[nH]2)nc2[nH]ccc12`, the “Percent Effect” value is reported as 61.99%.
With `Cc1nnn2c1COCC(CNC(=O)c1ccnnc1)C2` (centres undefined) the “Percent Effect” value was -2.264%.
`O=C(NC[C@H]1OC[C@@H](NCc2ccccn2)[C@@H]1O)c1ccc(F)cc1` was tested, and the “Percent Effect” value was 4.298%.
`CCc1nc(CN2CCCN(c3nc4ccccc4o3)CC2)no1` was tested, and the “Percent Effect” value was 1.249%.
In the case of `CS(=O)(=O)CCOCCNc1ccc(Br)cn1`, the “Percent Effect” value is reported as -8.426%.
For `COCCOc1ccnc(-c2noc([C@@H]3CCCN3C)n2)c1`, the “Percent Effect” value was -6.49%.
`CC(C)c1cc(C2CCCN2C(=O)CN2C(=O)CCNC2=O)no1` (centres undefined) was tested, and the “Percent Effect” value was 96.7%.
In the case of `Cc1ccc(CN2C[C@H]3CN(CC4CCN(C)CC4)C(=O)[C@H]3C2)s1`, the “Percent Effect” value is reported as -10.19%.
For `Cc1cc(NC(=O)C2CCCN(C(=O)NCC(C)C)C2)ccn1` (centres undefined), the “Percent Effect” value was 89.55%.
With `CN(C)S(=O)(=O)N(C)C(c1cccc(F)c1)c1ccccn1` (centres undefined) the “Percent Effect” value was 51.58%.
In the case of `Cc1csc(CNC(=O)N(C)Cc2ccc([S+](C)[O-])cc2)n1` (centres undefined), the “Percent Effect” value is reported as -10.57%.
In the case of `Cc1noc(C)c1Cc1nc(C2CC2)no1`, the “Percent Effect” value is reported as -12.44%.
`O=C(CC1CC1)N1CC[C@H]2OCC[C@@]2(COc2ncccc2F)C1.O=C(O)C(F)(F)F` was tested, and the “Percent Effect” value was 5.049%.
With `COCc1ccccc1C(=O)NCC(O)c1ccccc1F` (centres undefined) the “Percent Effect” value was -8.064%.
`CC(=O)NC(C)C(=O)Nc1ccc(OCc2cccc(F)c2)cc1C` (centres undefined) was tested, and the “Percent Effect” value was -4.537%.
With `O=C(Nc1cnn(CCN2CCOCC2)c1)c1ccccn1` the “Percent Effect” value was -4.684%.
`O=C(c1cc2c(s1)CCC2)N1CCCC1Cn1cccn1` (centres undefined) was tested, and the “Percent Effect” value was 111%.
In the case of `CC(C)[C@@H]1CN(C(=O)c2ccc3c(c2)CCCO3)C[C@H]1NS(C)(=O)=O`, the “Percent Effect” value is reported as 0.04909%.
With `Cc1ccc(C(=O)N2CCCC(NC(=O)C(C)C)C2)c(O)c1` (centres undefined) the “Percent Effect” value was 9.198%.
With `CCn1ncc2c1C(COCC1CC1)N(Cc1ccccn1)CC2.O=C(O)C(F)(F)F.O=C(O)C(F)(F)F` (centres undefined) the “Percent Effect” value was 3.009%.
With `O=C(CC1CC1)NCc1cn2c(n1)CN(Cc1nccs1)CC2.O=C(O)C(F)(F)F` the “Percent Effect” value was 17.65%.
For `CN1CCN(C(=O)Cc2cccc(F)c2)Cc2cccnc21.O=C(O)C(F)(F)F`, the “Percent Effect” value was -17.2%.
`CC1CN(C(=O)c2cnn(-c3ccccn3)c2C(C)C)CC(C)(C)O1` (centres undefined) was tested, and the “Percent Effect” value was 3.589%.
With `COc1ncccc1CNC(=O)N1CCC(CNC(C)=O)CC1` the “Percent Effect” value was 18.77%.
`Cc1cc(C)n(CC(=O)N2CCCCC2CCN(C)C)c(=O)n1` (centres undefined) was tested, and the “Percent Effect” value was 101.4%.
For `CC(C)Oc1ncnc2c1CCN(Cc1ccc(F)cc1)CC2.O=C(O)C(F)(F)F`, the “Percent Effect” value was 2.897%.
In the case of `Cc1cc(C[S+]([O-])CC(=O)NCc2cccs2)no1` (centres undefined), the “Percent Effect” value is reported as -0.248%.
For `Cc1ccc(CN(Cc2cc(=O)n3cccc(C)c3n2)C(C)C)o1`, the “Percent Effect” value was 2.311%.
In the case of `CCCc1noc(CCC(=O)N2CCCC(c3ccn[nH]3)C2)n1` (centres undefined), the “Percent Effect” value is reported as -9.271%.
In the case of `Cc1cc(C)cc(C2(C(=O)N3CCCC(n4cncn4)C3)CC2)c1` (centres undefined), the “Percent Effect” value is reported as 4.808%.
With `CC(C)(C)CC(=O)NC[C@H]1OC[C@@H](NC2CCC(F)(F)CC2)[C@@H]1O` the “Percent Effect” value was -11.06%.
`O=C(Cc1ccccn1)N1C[C@H](OCc2cccnc2)[C@H]2COC[C@H]21.O=C(O)C(F)(F)F.O=C(O)C(F)(F)F` was tested, and the “Percent Effect” value was 111.5%.
With `COc1ccc(S(=O)(=O)N2CCCC3(CCCN3S(C)(=O)=O)C2)cc1` (centres undefined) the “Percent Effect” value was -14.23%.
With `Cc1nc(-c2cn(CCN)nn2)n(-c2ccc(C(F)(F)F)cc2)n1` the “Percent Effect” value was -70.01%.
With `c1ccc(-c2cccc(-c3ccn(CCN4CCCCC4)n3)c2)nc1` the “Percent Effect” value was 2.819%.
`CC(=O)c1cn(CCC(=O)NCCC(=O)O)c2ccccc12` was tested, and the “Percent Effect” value was 11.28%.
`Cc1cn2nc(N3CCCC3Cn3cncn3)sc2n1` (centres undefined) was tested, and the “Percent Effect” value was 1.731%.
In the case of `O=C(O)C(F)(F)F.O=C(c1ccccc1)N1CCCC2(CCN2Cc2cccc(F)c2)C1` (centres undefined), the “Percent Effect” value is reported as 106.4%.
`CC1(C)CN=C(N2CCN(CCCN3CCOCC3)CC2)S1` was tested, and the “Percent Effect” value was 99.8%.
In the case of `O=C(c1ccc(-n2cnnc2)cc1)N1CCC(Nc2cccnn2)CC1`, the “Percent Effect” value is reported as 87.89%.
In the case of `Cc1cc(CN2CCN(C(=O)NCc3ccc(C)s3)CC2)no1`, the “Percent Effect” value is reported as 0.1424%.
With `CSCC(=O)N(C)Cc1cnn(-c2ccc(F)cc2)c1` the “Percent Effect” value was -3.16%.
`Cc1ncsc1C(=O)NCc1cc2n(n1)CCN(C(=O)N(C)C)C2` was tested, and the “Percent Effect” value was -4.389%.
For `CSc1ccccc1CN1CCCn2nc(CNC(=O)N(C)C)cc2C1`, the “Percent Effect” value was 2.043%.
For `Fc1ccccc1CN1C[C@H](OCC2CCOCC2)[C@H]2OCCC[C@H]21.O=C(O)C(F)(F)F`, the “Percent Effect” value was -9.213%.
For `CCOCC1c2c(ncn2C(C)C)CCN1C(=O)C1CC1` (centres undefined), the “Percent Effect” value was 9.389%.
With `O=C(NCc1ccccn1)NCc1ccc(Cl)s1` the “Percent Effect” value was 100.6%.
With `Cc1cnn(CC2CCCN2CC(=O)N(C)CCC#N)c1` (centres undefined) the “Percent Effect” value was -15.64%.

Reference: ChEMBL document CHEMBL3988442, “University of Dundee, Small-Polar-MMV Screening Library” (2021)
